Test results: ChEMBL document CHEMBL1961873, “Compounds: GSK PKIS; Assays: Nanosyn kinase panel” (2012)

Biological target: Insulin-like growth factor 1 receptor (Homo sapiens) (UniProt P08069);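 also: each value is a mean percent inhibition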
Settings: at 1 µM

Insulin-like growth factor 1 receptor (Homo sapiens), sequence (P08069 31-736 limits assumed): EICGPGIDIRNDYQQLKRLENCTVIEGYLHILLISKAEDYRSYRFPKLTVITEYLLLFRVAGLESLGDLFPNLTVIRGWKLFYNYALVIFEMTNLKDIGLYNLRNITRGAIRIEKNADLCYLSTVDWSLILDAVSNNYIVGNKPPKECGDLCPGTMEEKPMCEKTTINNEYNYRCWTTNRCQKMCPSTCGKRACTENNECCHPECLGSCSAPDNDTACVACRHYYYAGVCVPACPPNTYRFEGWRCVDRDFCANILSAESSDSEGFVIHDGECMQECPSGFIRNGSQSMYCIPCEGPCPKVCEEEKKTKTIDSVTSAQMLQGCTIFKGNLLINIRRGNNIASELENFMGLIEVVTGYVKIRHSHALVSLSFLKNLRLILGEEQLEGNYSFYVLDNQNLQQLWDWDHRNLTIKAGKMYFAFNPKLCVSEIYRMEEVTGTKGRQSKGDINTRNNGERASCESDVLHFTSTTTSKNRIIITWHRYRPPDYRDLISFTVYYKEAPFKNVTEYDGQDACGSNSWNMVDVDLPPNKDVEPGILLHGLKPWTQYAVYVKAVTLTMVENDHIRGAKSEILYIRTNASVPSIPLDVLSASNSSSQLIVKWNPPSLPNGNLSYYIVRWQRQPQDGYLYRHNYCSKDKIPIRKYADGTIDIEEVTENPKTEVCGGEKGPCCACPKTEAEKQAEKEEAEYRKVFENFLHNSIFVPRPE
Insulin-like growth factor 1 receptor (Homo sapiens), sequence (P08069 741-1367 limits assumed): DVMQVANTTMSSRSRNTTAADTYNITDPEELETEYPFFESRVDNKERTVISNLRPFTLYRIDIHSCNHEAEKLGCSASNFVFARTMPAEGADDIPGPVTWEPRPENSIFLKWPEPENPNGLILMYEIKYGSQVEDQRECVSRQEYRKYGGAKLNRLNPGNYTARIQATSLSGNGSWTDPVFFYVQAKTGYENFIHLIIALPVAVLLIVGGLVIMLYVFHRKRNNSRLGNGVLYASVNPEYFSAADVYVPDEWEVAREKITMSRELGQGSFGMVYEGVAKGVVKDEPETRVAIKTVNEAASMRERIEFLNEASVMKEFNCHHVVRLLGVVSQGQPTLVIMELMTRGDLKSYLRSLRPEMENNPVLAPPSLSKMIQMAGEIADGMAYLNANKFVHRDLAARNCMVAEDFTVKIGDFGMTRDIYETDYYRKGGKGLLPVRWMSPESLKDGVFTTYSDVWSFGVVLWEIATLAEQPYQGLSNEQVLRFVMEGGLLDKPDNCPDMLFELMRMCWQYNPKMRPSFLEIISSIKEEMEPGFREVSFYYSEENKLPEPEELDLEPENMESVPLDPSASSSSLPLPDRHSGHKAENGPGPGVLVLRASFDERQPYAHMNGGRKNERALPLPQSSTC

Compared with `COc1ccc(-c2nn3ncccc3c2-c2ccnc(Nc3cccc(C(F)(F)F)c3)n2)cc1`, `Cc1ccc2c(-c3ccnc(Nc4cccc(C(F)(F)F)c4)n3)c(-c3ccccc3)nn2n1` is higher in inhibition: 0.2% for the first, 4.76% for the second.

First: COc1cc(/C=N/Nc2ncnc3c2cnn3C(C)C)ccc1O
Second: COc1cc2ncnc(Nc3ccc4c(cnn4Cc4ccccc4)c3)c2cc1OC
The inhibition of the first is higher: 7.79% for the first, -0.72% for the second.

Going from `Cc1cc(-c2ccccn2)cc(C)c1/C=C/c1cncc(-c2nn[nH]n2)c1` to `O=C1Nc2ccc(-c3cccnc3)cc2C1=Cc1cc(Br)c(O)c(Br)c1`, the inhibition falls from 10.9% to 4.14%.

First: c1ccc(Cc2nc3ccc(Nc4ncnc5ccccc45)cc3[nH]2)cc1
Second: O=S(=O)(CCOCc1ccc(-c2ccc3ncnc(Nc4ccc(OCc5cccc(F)c5)c(Cl)c4)c3c2)o1)c1ccccc1
The inhibition of the first is lower: 3.88% for the first, 8.7% for the second.

First: NS(=O)(=O)c1ccc(NC=C2C(=O)Nc3ccc4ncsc4c32)cc1
Second: Cc1ccc2c(c1)/C(=N/Nc1ccc(S(N)(=O)=O)cc1)C(=O)N2
The inhibition of the first is higher: 26.7% for the first, -2.24% for the second.

First: Nc1nccc(C#Cc2cncnc2Nc2ccc(OCc3cccc(F)c3)c(Cl)c2)n1
Second: Oc1cccc(-c2nc(-c3ccccc3)[nH]c2-c2ccncc2)c1
The inhibition of the first is lower: 4.12% for the first, 5.15% for the second.

First: CCCN1CCCC(c2ccc(Nc3nc(Nc4cc(F)ccc4C(N)=O)c4cc[nH]c4n3)c(OC)c2)C1 (centres undefined)
Second: COC(=O)Nc1nc2cc(Oc3ccc(NC(=O)Nc4cccc(Br)c4)cc3)ccc2[nH]1
The inhibition of the first is higher: 94.8% for the first, 2.4% for the second.

First: ON=C1CCc2cc(-c3nc(C4CCNCC4)[nH]c3-c3ccncc3)ccc21
Second: Cc1ccc2c(-c3ccnc(Nc4ccc5c(c4)OCCO5)n3)c(-c3ccc(C(F)(F)F)cc3)nn2n1
The inhibition of the first is lower: -0.56% for the first, 0.39% for the second.

Biological target: Insulin receptor (Homo sapiens) (UniProt P06213);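 also: reported values are averages of replicate inhibition measurements against the insulin receptor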
Settings: at 0.1 µM

Insulin receptor (Homo sapiens), sequence (P06213 28-758 limits assumed): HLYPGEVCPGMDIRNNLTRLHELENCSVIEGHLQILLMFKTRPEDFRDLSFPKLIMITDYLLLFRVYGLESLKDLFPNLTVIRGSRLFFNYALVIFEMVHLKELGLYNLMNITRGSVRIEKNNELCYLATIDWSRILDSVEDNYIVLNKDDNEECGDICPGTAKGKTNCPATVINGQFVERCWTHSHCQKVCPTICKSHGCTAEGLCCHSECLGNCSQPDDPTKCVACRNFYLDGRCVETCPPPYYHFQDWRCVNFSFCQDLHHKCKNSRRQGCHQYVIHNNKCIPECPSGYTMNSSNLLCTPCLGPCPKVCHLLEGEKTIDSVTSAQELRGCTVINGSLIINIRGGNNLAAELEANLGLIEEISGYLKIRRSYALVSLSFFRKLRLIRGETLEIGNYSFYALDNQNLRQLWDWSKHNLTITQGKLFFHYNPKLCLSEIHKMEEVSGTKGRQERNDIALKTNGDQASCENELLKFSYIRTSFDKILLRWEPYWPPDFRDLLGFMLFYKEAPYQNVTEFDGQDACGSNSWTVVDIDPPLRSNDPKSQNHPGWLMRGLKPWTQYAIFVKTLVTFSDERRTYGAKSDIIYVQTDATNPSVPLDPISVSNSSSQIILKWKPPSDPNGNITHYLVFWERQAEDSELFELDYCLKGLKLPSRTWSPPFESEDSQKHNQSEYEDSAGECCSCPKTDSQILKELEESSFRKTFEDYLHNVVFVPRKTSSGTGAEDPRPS
Insulin receptor (Homo sapiens), sequence (P06213 763-1382 limits assumed): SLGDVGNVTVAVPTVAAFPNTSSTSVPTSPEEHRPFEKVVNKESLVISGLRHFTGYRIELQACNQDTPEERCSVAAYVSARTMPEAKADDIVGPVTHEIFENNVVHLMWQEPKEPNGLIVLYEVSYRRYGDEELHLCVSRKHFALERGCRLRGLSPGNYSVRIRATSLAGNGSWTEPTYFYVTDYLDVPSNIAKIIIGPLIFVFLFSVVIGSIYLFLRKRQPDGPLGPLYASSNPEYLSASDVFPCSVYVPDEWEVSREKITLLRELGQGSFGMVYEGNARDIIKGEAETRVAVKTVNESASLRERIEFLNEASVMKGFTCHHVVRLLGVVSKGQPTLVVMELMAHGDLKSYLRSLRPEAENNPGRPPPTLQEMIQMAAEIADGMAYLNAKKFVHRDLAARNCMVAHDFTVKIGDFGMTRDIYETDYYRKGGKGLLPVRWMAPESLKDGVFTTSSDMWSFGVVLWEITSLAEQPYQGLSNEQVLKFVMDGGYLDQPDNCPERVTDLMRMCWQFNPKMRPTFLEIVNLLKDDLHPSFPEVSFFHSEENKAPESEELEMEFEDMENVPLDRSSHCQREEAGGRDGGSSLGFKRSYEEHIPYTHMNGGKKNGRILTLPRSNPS

Going from `N#Cc1cccc(Nc2nccc(-c3cnn4ncccc34)n2)c1` to `CC(C)c1ccc(Nc2nccc(-c3cnn4ncccc34)n2)cc1`, the inhibition rises from 9.03% to 10.2%.

Compared with `Cc1cc(O)cc(C)c1/C=C/c1cncc(C(=O)N(C)C)c1`, `Cc1cc(-c2ccccn2)cc(C)c1/C=C/c1cncc(-c2nn[nH]n2)c1` is higher in inhibition: 2.68% for the first, 5.7% for the second.

Compared with `CN(C)CCCn1c(-c2nonc2N)nc2cnccc21`, `CCn1c(-c2nonc2N)nc2c(C#CC(C)(C)O)nc(OCCNC)cc21` is lower in inhibition: 7.05% for the first, 6.39% for the second.

First: COc1cccc(-n2ncc3c(N/N=C/c4ccc(S(C)(=O)=O)cc4)ncnc32)c1
Second: COc1cccc(-n2ncc3c(N/N=C/c4ccc(C)cc4)ncnc32)c1
The inhibition of the first is lower: 2.59% for the first, 21.4% for the second.

Going from `COc1cc(Nc2nccc(-c3cnn4ncccc34)n2)cc(OC)c1` to `COc1ccc(-c2nn3ncccc3c2-c2ccnc(Nc3cccc(C(F)(F)F)c3)n2)cc1`, the inhibition falls from 12.3% to 0.4%.

First: NC(=O)c1cccc(Nc2nccc(Nc3cccc(F)c3)n2)c1
Second: NS(=O)(=O)c1cccc(Nc2cc(-c3ccc(F)cc3)n[nH]2)c1
The inhibition of the first is higher: 4.46% for the first, 0.86% for the second.

Compared with `NS(=O)(=O)c1ccc(Nc2cc(-c3cccc(O)c3)n[nH]2)cc1`, `Cc1ccc2c(c1)/C(=N/Nc1ccc(S(N)(=O)=O)cc1)C(=O)N2` is lower in inhibition: 3.33% for the first, -0.03% for the second.

Going from `O=C1Nc2ccccc2/C1=C/Nc1ccc2[nH]c(=O)[nH]c2c1` to `NS(=O)(=O)c1ccc(NC=C2C(=O)Nc3ccc4ncsc4c32)cc1`, the inhibition falls from 8.02% to 6.96%.

First: CN1CCN(C(=O)c2ccc(NC(=O)Nc3ccc(N(C)c4ccnc(Nc5ccc(CS(C)(=O)=O)cc5)n4)cc3)cc2)CC1
Second: Cc1ccc2c(-c3ccnc(Nc4cccc(C(F)(F)F)c4)n3)c(-c3ccccc3)nn2n1
The inhibition of the first is lower: 4.81% for the first, 8.09% for the second.

First: Cc1cc(Cl)cc2c1NC(=O)C2=NNc1ccc(S(N)(=O)=O)cc1
Second: O=C1Nc2ccc(-c3cccnc3)cc2C1=Cc1cc(Br)c(O)c(Br)c1
The inhibition of the first is lower: 2.78% for the first, 3.63% for the second.

Compared with `CN(C)C(=O)O[C@@H]1CN[C@@H](C#Cc2cc3ncnc(Nc4ccc(OCc5cccc(F)c5)c(Cl)c4)c3s2)C1`, `CN(C)C(=O)O[C@H]1CN[C@H](C#Cc2cc3ncnc(Nc4ccc(OCc5cccc(F)c5)c(Cl)c4)c3s2)C1` is higher in inhibition: 0.78% for the first, 4.02% for the second.

Compared with `CN(C)c1cc2c(Nc3ccc4c(cnn4Cc4ccccc4)c3)ncnc2cn1`, `c1ccc(Cc2nc3ccc(Nc4ncnc5ccccc45)cc3[nH]2)cc1` is lower in inhibition: 5.08% for the first, 3.54% for the second.

First: COc1cc(/C=N/Nc2ncnc3c2cnn3C(C)C)ccc1O
Second: Nc1nccc(C#Cc2cncnc2Nc2ccc(OCc3cccc(F)c3)c(Cl)c2)n1
The inhibition of the first is lower: 2.75% for the first, 3.13% for the second.

Going from `CCCN1CCCC(c2ccc(Nc3nc(Nc4cc(F)ccc4C(N)=O)c4cc[nH]c4n3)c(OC)c2)C1` (centres undefined) to `ON=C1CCc2cc(-c3nc(C4CCNCC4)[nH]c3-c3ccncc3)ccc21`, the inhibition falls from 98.9% to 1.61%.
